# According to the supplement of paper PMC12494721:
# Where a name gives a salt, the structure may show the parent alone.
# Assays:
# Conditions in all cases: 20 µM; incubation time: 27 h, anaerobic, 37 °C;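 for the amine columns active = adjusted P below 0.05 in both replicates with a change the same way and a mean fold change under 0.8 or over 1.25; inactive = the rest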
# [1] = system: Clostridium sporogenes DSM 1664; test: growth (OD595) fold change vs plate DMSO controls (fold change (ratio)); higher = more growth
# Outline: (§1)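 Anaerobic 27 h, 37 °C mGAM 96-well cultures were shaken, then read for absorbance at 595 nm. Values were blank-subtracted and corrected for compound background using 20 µM compound solutions in water. A calibration factor of 5 converted them to OD. Growth is the fold change versus the median of plate DMSO controls. Fold changes above 1.5 were set to NA, and values are the mean of 2 biological replicates.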
# Escherichia coli IAI1 [2] = test: as above
# Outline: as §1
# [3] = system: Klebsiella aerogenes DSM 30053; test: as above
# Outline: as §1
# [4] = system: Ruminococcus gnavus DSM 108212; test: as above
# Outline: as §1
# [5] = system: Klebsiella aerogenes DSM 30053; test: fold change of Histamine concentration vs plate DMSO controls (fold change (ratio)); higher = more amine produced, active = hit call of the paper (significant change in both replicates, either direction)
# Outline: (§2)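 Amine values are fold changes relative to DMSO-only wells on the same plate. They derive from 27 h, 37 °C anaerobic mGAM cultures of four gut bacterial strains in 80 µL wells, dosed at 20 µM final, or 50 µM final for sweeteners. Extraction of the whole culture, LC–triple-quadrupole MS in dynamic MRM mode, external calibration curves and within-batch drift correction were used, with 2 biological replicates averaged.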
# [6] = system: Clostridium sporogenes DSM 1664; test: fold change of Tryptamine concentration vs plate DMSO controls (fold change (ratio)); higher = more amine produced, active = hit call of the paper (significant change in both replicates, either direction)
# Outline: as §2
# [7] = system: Ruminococcus gnavus DSM 108212; test: as above
# Outline: as §2
# Escherichia coli IAI1 [8] = test: fold change of Putrescine concentration vs plate DMSO controls (fold change (ratio)); higher = more amine produced, active = hit call of the paper (significant change in both replicates, either direction)
# Outline: as §2
# [9] = system: Klebsiella aerogenes DSM 30053; test: as above
# Outline: as §2
# Escherichia coli IAI1 [10] = test: fold change of Cadaverine concentration vs plate DMSO controls (fold change (ratio)); higher = more amine produced, active = hit call of the paper (significant change in both replicates, either direction)
# Outline: as §2
# [11] = system: Klebsiella aerogenes DSM 30053; test: as above
# Outline: as §2
# [12] = system: Ruminococcus gnavus DSM 108212; test: fold change of 2-Phenylethylamine concentration vs plate DMSO controls (fold change (ratio)); higher = more amine produced, active = hit call of the paper (significant change in both replicates, either direction)
# Outline: as §2
Structure (SMILES),growth [1],growth (Escherichia coli IAI1 [2]),growth [3],growth [4],fold change of Histamine concentration [5],fold change of Tryptamine concentration [6],fold change of Tryptamine concentration [7],fold change of Putrescine concentration (Escherichia coli IAI1 [8]),fold change of Putrescine concentration [9],fold change of Cadaverine concentration (Escherichia coli IAI1 [10]),fold change of Cadaverine concentration [11],fold change of 2-Phenylethylamine concentration [12]
C[C@]12CCC(=O)C(O)=C1CC[C@@H]1[C@@H]2CC[C@]2(C)C(=O)CC[C@@H]12 [Formestane],1.03,0.965,0.974,1.13,1.05 (inactive),0.968 (inactive),1 (inactive),1.02 (inactive),1.01 (inactive),1.01 (inactive),0.981 (inactive),1.03 (inactive)
CC(C)c1c(CN(C)C(C)Cc2ccccc2)n(C)n(-c2ccccc2)c1=O (centres undefined) [Famprofazone],1.02,1.15,1.06,1.05,0.986 (inactive),0.954 (inactive),1.06 (inactive),1.03 (inactive),1.02 (inactive),0.998 (inactive),1.01 (inactive),1.02 (inactive)
Nc1ccncc1 [Dalfampridine],0.947,0.992,1.02,0.985,0.957 (inactive),1 (inactive),1 (inactive),0.968 (inactive),0.989 (inactive),0.957 (inactive),1 (inactive),0.991 (inactive)
C[C@]12CC[C@H](O)CC1=CC[C@@H]1[C@@H]2CC[C@]2(C)C(=O)CC[C@@H]12 [Prasterone],1.17,1.01,1.04,1.07,0.984 (inactive),0.972 (inactive),0.985 (inactive),1 (inactive),0.999 (inactive),1.05 (inactive),0.991 (inactive),1 (inactive)
O=C(O)C(F)(F)C(F)(F)C(F)(F)C(F)(F)C(F)(F)C(F)(F)C(F)(F)C(F)(F)F [PFNA (Perfluorononanoic acid)],1.04,1,1.01,1.05,1.01 (inactive),0.955 (inactive),0.968 (inactive),1.01 (inactive),0.994 (inactive),1.03 (inactive),0.982 (inactive),0.915 (inactive)
C#C[C@]1(O)CC[C@H]2[C@@H]3CCC4=CC(=O)CC[C@]4(C)[C@H]3CC[C@@]21C [Ethisterone],0.939,1.07,1.01,0.986,1.05 (inactive),1.02 (inactive),1 (inactive),1.03 (inactive),1.04 (inactive),0.988 (inactive),0.997 (inactive),1.04 (inactive)
CCNC(=O)NC(=O)/C(C#N)=N/OC,1.09,1.08,1,1.05,0.937 (inactive),0.956 (inactive),1 (inactive),1.05 (inactive),1.02 (inactive),1.06 (inactive),1.02 (inactive),1.02 (inactive)
"CC(=O)OCC1=C(C(=O)O)N2C(=O)[C@@H](N)[C@H]2SC1 [Cephalosporanic acid, 7-amino]",1.05,1.05,0.979,0.924,1.07 (inactive),1.04 (inactive),0.949 (inactive),1.05 (inactive),1.01 (inactive),1 (inactive),0.985 (inactive),0.942 (inactive)
CN(C)C(=O)Oc1cc(OC(=O)N(C)C)cc(C(O)CNC(C)(C)C)c1 (centres undefined) [Bambuterol hydrochloride],1.09,1.03,1,1.18,1.03 (inactive),1.03 (inactive),1.02 (inactive),0.988 (inactive),1.03 (inactive),1 (inactive),0.995 (inactive),1.02 (inactive)
CN[C@@H]1[C@@H](O)[C@@H](O[C@@H]2[C@@H](O)[C@H](O[C@H]3O[C@H](CN)CC[C@H]3N)[C@@H](N)C[C@H]2N)OC[C@]1(C)O.CN[C@@H]1[C@@H](O)[C@@H](O[C@@H]2[C@@H](O)[C@H](O[C@H]3O[C@H]([C@@H](C)N)CC[C@H]3N)[C@@H](N)C[C@H]2N)OC[C@]1(C)O.CN[C@@H]1[C@@H](O)[C@@H](O[C@@H]2[C@@H](O)[C@H](O[C@H]3O[C@H]([C@@H](C)NC)CC[C@H]3N)[C@@H](N)C[C@H]2N)OC[C@]1(C)O [Gentamicine sulfate],1.12,1.03,0.994,1.16,0.948 (inactive),0.703 (inactive),1.08 (inactive),1.02 (inactive),1.02 (inactive),1.02 (inactive),1.05 (inactive),1.16 (inactive)
O=C1C2CC=CCC2C(=O)N1SC(Cl)(Cl)Cl (centres undefined),0.923,1.04,0.972,0.931,1.02 (inactive),1.04 (inactive),1.04 (inactive),1 (inactive),0.956 (inactive),0.806 (inactive),0.999 (inactive),1.05 (inactive)
CC1(C)CON(Cc2ccccc2Cl)C1=O,0.972,0.994,0.994,0.976,1.02 (inactive),1.02 (inactive),1.01 (inactive),1.01 (inactive),1 (inactive),1.02 (inactive),0.986 (inactive),0.993 (inactive)
